Test results: the supplement of paper PMC10933113
Counter-ions that a name gives are not always drawn. ± gives the uncertainty stated by the source.

The compounds below were run on THP-1 (assay: CD86 surface expression induction over DMSO control (% over DMSO); higher = stronger dendritic cell activation). Conditions: exposure time: 24 h.
Description: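 hCLAT-like CD54 and CD86 surface expression on THP1 cells after 24 h exposure at a single concentration (highest non-cytotoxic concentration, or 100-200 µM if not cytotoxic). Flow cytometry (iQue) was run on 5,000 live cells.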

In order of falling “CD86 surface expression induction” value:
1. CCCCCCCCCCCC(=O)NCCCN(C)C [N-[3-(Dimethylamino)propyl]dodecanamide] (200 µM)  43.4 ± 63
2. NC(=S)NC(N)=S [2,4-Dithiobiuret] (200 µM)  26.6 ± 0.3
3. CCCCCCCCCCCCO [1-Dodecanol] (100 µM)  21.8 ± 27
4. O=C(NS(=O)(=O)/C=C/c1cccs1)c1ccc(F)cc1Br (200 µM)  -2.46 ± 4
5. CCCCCCCC(=O)Oc1c(Br)cc(C#N)cc1Br [Bromoxynil octanoate] (100 µM)  -3.51 ± 5
6. CC/C=C\C/C=C\C/C=C\CCCCCCCC(=O)OCC [Ethyl linolenate] (10 µM)  -8.18 ± 6.8
7. Cn1sccc1=O [2-Methyl-4-isothiazolin-3-one hydrochloride] (10 µM)  -16.2 ± 4.7
8. CCC1OCC(COc2ccc(Oc3ccccc3)cc2)O1 (stereo not drawn) [Diofenolan] (10 µM)  -18.9 ± 5.4
